Here are results for 40 molecules from PubChem BioAssay (Tox21).

Activity calls are given as the source filed them. The call rests on the fitted dose curve; in most records, active means well fitted curve in the direction sought with a large enough effect in the repeat runs; inconclusive means weak or mixed curves; inactive means flat fitted curve, though single readings scatter.
On the % scale 0 is the no-effect control and ±100 the full control effect.

The nature of this experiment: qHTS assay to test for compound auto fluorescence at 460 nm (blue) in HepG2 cell free culture (AID 720685). To be noted: Cell-free culture medium, blue autofluorescence 405/460 nm; series mostly up to 91.3 µM; fluorescence, % of fluorescent control: at the top concentration. An excerpt: U.S. Tox21 Program National Center for Advancing Translational Sciences [NCATS] NIH Chemical Genomics Center [NCGC] U.S. Environmental Protection Agency [EPA] National Institutes of Environmental Health Sciences [NIEHS] National Toxicology Program [NTP] U.S. Food and Drug Administration [FDA] Tox21 Assay Overview: Compound auto fluorescence often interferes with screening of the compound library against various biological targets and signaling pathways. Some of these compounds may have fluorophoric properties. Such properties may interfere with the assay outputs resulting in false positives and/or negatives. To decrease such complications and ensure the compound activities are relevant in terms of biological response, the Tox21 10K compound library was screened for auto fluorescence. From the fluorophores used as reporter signals in our screening assays, the auto fluorescence equivalencies of compounds against three fluorophores have been evaluated: Triamterene, Fluorescein and Rose Bengal sodium for blue, green and red fluorescence, respectively. The fluorescence intensities were measured using Excitation/Emission wavelengths at 405/460nm, 485/535nm and 540/590nm for blue, green and red labels, respectively. This assay includes the blue fluorescence data.
Tox21 Assay Protocol Summary: 5 uL of culture medium (MEM containing 10% FBS) per well was dispensed into black wall/clear bottom 1536-well plates using a Multidrop Combi Dispenser (ThermoFisher Scientific, Waltham, MA). After 23 nL compound or DMSO vehicle was transferred into assay plate by a pintool work station (Kalypsys, San Diego, CA), fluorescence intensities in the assay plates were measured by an Envision (PerkinElmer, Shelton, CT) plate reader using three labels for measuring blue, green and red fluorescence at […] 460, 535 and 590nm respectively.
A general note: In qHTS, concentration-response curves come from the screen itself.
On to `O=[N+]([O-])c1ccc2c3c(cccc13)CC2`, for which the “fluorescence, % of fluorescent control” value was 0.0183% (inactive).
The same measure, in the same setting: as for `N#CCNCC#N`, the figure is 0.0319% (inactive); as for `COc1cc(OC)nc(Sc2cccc(Cl)c2C(=O)O)n1`, -0.109% (inactive); as for `CCC(C)n1c(=O)[nH]c(C)c(Br)c1=O` (stereo not given), 0.128% (inactive).
`Nc1c(Br)cc([N+](=O)[O-])cc1[N+](=O)[O-]`: the “fluorescence, % of fluorescent control” value is -0.357% [at 95.7 µM] (inactive).
Regarding `CCCCOP(=O)(O)OCCCC`, the “fluorescence, % of fluorescent control” value is -0.119% (inactive).
In the case of `[O]=[Cd]`, the molecule was classed as inactive.
Take `CCC(Cl)[N+](=O)[O-]` (stereo not given): the “fluorescence, % of fluorescent control” value is -0.0401% [at 95.7 µM] (inactive).
Consider `Cc1ccccc1CO[C@@H]1C[C@@]2(C(C)C)CC[C@]1(C)O2`, for which the “fluorescence, % of fluorescent control” value is -0.0814% (inactive).
`CN(N=O)C(N)=O`: the “fluorescence, % of fluorescent control” value was 0.053% (inactive).
For `O=C(CCCN1CCC(n2c(=O)[nH]c3ccccc32)CC1)c1ccc(F)cc1`, the fluorescence, % of fluorescent control was -0.0144% [at 18.6 µM] (inactive).
On the same count and under the same terms, for `CCCCOC(=O)c1ccccc1N` the value was 0.0309% (inactive); for `O=C(O)c1cccc(Cl)c1`, -0.0086% (inactive).
Consider `CCN(Cc1ccc(Cl)nc1)/C(=C/[N+](=O)[O-])NC`, for which the “fluorescence, % of fluorescent control” value is -0.0073% [at 46 µM] (inactive).
Take `Cc1ncsc1CCCl`: the “fluorescence, % of fluorescent control” value was -0.0801% [at 46 µM] (inactive).
Regarding `CC(=O)CC(c1ccc(Cl)cc1)c1c(O)c2ccccc2oc1=O` (stereo not given), the “fluorescence, % of fluorescent control” value was 0.0824% [at 95.7 µM] (inactive).
For the molecule `C=C(C)[C@@H]1CC=C(C=O)CC1`, the “fluorescence, % of fluorescent control” value is 0.0043% (inactive).
Consider `CCCSP(=S)(OCC)Oc1ccc(Cl)cc1Cl` (stereo not given), for which the “fluorescence, % of fluorescent control” value is -0.0154% (inactive).
On to `CNC(=O)Oc1cccc(C(C)C)c1`, for which the “fluorescence, % of fluorescent control” value is -0.0148% (inactive).
With `CCC1(c2ccccc2)C(=O)N=C(O)NC1=O` (stereo not given), the “fluorescence, % of fluorescent control” value is 0.0057% (inactive).
For the molecule `COc1cc(OC)nc(Oc2cccc(Oc3nc(OC)cc(OC)n3)c2C(=O)O)n1`, the “fluorescence, % of fluorescent control” value is 1.11% (inactive).
Turning to `CCCCOC(=O)[C@@H](C)Oc1ccc(Oc2ccc(C#N)cc2F)cc1`, the “fluorescence, % of fluorescent control” value is -0.0514% (inactive).
With `Cc1cc(C)nc(Nc2ccccc2)n1`, the “fluorescence, % of fluorescent control” value was 0.0026% (inactive).
In the case of `CCC#N`, the “fluorescence, % of fluorescent control” value is -0.0591% [at 95.7 µM] (inactive).
With `Cc1ncc(CNC(=O)N(CCCl)N=O)c(N)n1`, the “fluorescence, % of fluorescent control” value is 0.0336% [at 46 µM] (inactive).
Take `O=C(NCO)NCO`: the “fluorescence, % of fluorescent control” value was -0.0125% [at 95.7 µM] (inactive).
For `Oc1c(Cl)cccc1Cl`, the “fluorescence, % of fluorescent control” value is -0.0555% (inactive).
Consider `CN1CCC(O)(c2ccc(F)cc2)C(C(=O)c2ccc(F)cc2)C1` (stereo not given), for which the “fluorescence, % of fluorescent control” value was 0.255% [at 46 µM] (inactive).
Same read-out and setting: as for `O=NN1CCCCC1`, the figure is -0.0248% (inactive); as for `CNC(=O)N(C)c1nc2ccccc2s1`, -0.0584% (inactive); as for `COc1cc(OC)nc(NC(=O)NS(=O)(=O)c2ncccc2OCC(F)(F)F)n1`, 0.0735% (inactive).
As to `Cc1cc(C)c(C(=O)P(=O)(C(=O)c2c(C)cc(C)cc2C)c2ccccc2)c(C)c1`, the “fluorescence, % of fluorescent control” value is -0.118% (inactive).
Same read-out and setting: as for `CCNc1nc(NC(C)C)nc(OC)n1`, the figure is -0.0834% (inactive).
Consider `CCN(CC)C(=O)[C@@H]1C=C2c3cccc4[nH]cc(c34)C[C@H]2N(C)C1`, for which the call was inactive.
Turning to `CSc1ccc(C(=O)C(C)(C)N2CCOCC2)cc1`, the “fluorescence, % of fluorescent control” value was -0.0038% (inactive).
On to `O=NN1CCN(N=O)CC1`, for which the “fluorescence, % of fluorescent control” value is -0.0041% (inactive).
In the case of `CNNC`, the “fluorescence, % of fluorescent control” value is 0.0477% [at 95.7 µM] (inactive).
Same read-out and setting: as for `C=CCC1=C(C)[C@@H](OC(=O)[C@@H]2[C@@H](C=C(C)C)C2(C)C)CC1=O`, the figure is 0.0238% (inactive).
Still for that read-out and setting: for `CCN(CC)c1nc(C)cc(OP(=S)(OC)OC)n1` the value was 0.0801% (inactive); for `CCOP(=S)(OCC)Oc1nc(Cl)n(C(C)C)n1`, -0.183% (inactive).
